# Measured values published in PubChem BioAssay AID463173 (ICCB-Longwood Screening Facility, Harvard Medical School, 2010).
# Screen size: about 52,000 compounds; about 4,300 (8.3%) were called active. Shown is part of a subset that was picked to be rich in actives. Unmarked numbers belong to inactive results. Rule as the data show it: active = survival mostly below about 52% (no sharp cut-off); inactive = mostly above about 56%.
# Test system: DeltatarO mutant
# Assay: growth inhibition of S. aureus wild type versus tarO mutant, primary screen, teichoic acid synthesis inhibitors, RN4220, OD600 (AID 463173)
# Conditions: OD600, 18 h, stronger effect = lower value, screened at 18.75 µg/mL (by protocol)
row,SMILES,survival
1,Cc1cc(Cl)nc(-c2ccccc2)n1,91%
2,O=C(CSc1nc2ccccc2nc1Cc1ccc(F)cc1)Nc1ccc2c(c1)OCO2,52% (active)
3,Cc1ccccc1Nc1c(-c2cccnc2)nc2ccc(Cl)cn12,92%
4,O=C(CCCc1ccccc1)NC1CC(=O)N(c2cccc(F)c2)C1 (stereo not given),120%
5,CCC(=O)NC1CCNCC1,76%
6,CC1(C)CC(=O)c2cc(C(=O)NC(C)(C)C)c(=O)n(-c3ccccc3)c2C1,39% (active)
7,CCc1cccc(NC(=O)Cc2nc(-c3ccc(OC)cc3)no2)c1,77%
8,CCC(=O)C1=C(c2ccc(F)cc2)N(C(=O)CC)n2c(nnc2-c2ccc(OC)cc2)S1,66%
9,Cc1ccc(COc2ccc(-c3cc(C(F)(F)F)n4nc(C)cc4n3)cc2)cc1,137%
10,COC(=O)c1ccc(NS(=O)(=O)c2ccc3c(c2)n(C)c(=O)c(=O)n3C)cc1,79%
11,Cc1ccc(Cn2cc(CCC(=O)NC3CCC(C)CC3)c3ccccc32)cc1 (stereo not given),74%
12,O=C1C(=O)N(C2CCN(C(=O)c3ccccc3Cl)CC2)CCN1Cc1ccc(F)cc1,67%
13,Cc1ccccc1OCCn1c(-c2ccc(Cl)cc2)nc2ccccc2c1=O,57%
14,COc1ccc(OCc2nc3ccccc3n2C(C)c2ccccc2)cc1 (stereo not given),-15% (active)
15,CSc1ncc(Cl)c(C(=O)N(Cc2ccc(C)cc2)C2CCS(=O)(=O)C2)n1 (stereo not given),88%
16,Cc1ccc2c(c1)cc1c(=O)n(CC(=O)N(C)c3ccccc3)nc(C)n12,129%
17,Cc1ccc(C(=O)CSc2nnc3ccc4ccccc4n23)cc1,60%
18,CCOC(=O)c1ccc(N2C(=O)c3n[nH]c(-c4ccco4)c3C2c2ccc(OCC)cc2)cc1 (stereo not given),91%
19,CCOc1ccc(S(=O)(=O)N2Cc3ccccc3CC2C(=O)Nc2ccc(NC(C)=O)cc2)cc1 (stereo not given),69%
20,CCOc1ccc(C2C(C(N)=O)=C(C)Nc3nc(-c4cccc(Cl)c4)nn32)cc1OC (stereo not given),74%
21,COc1ccccc1NC(=O)c1cc(C2CC2)nc2c1c(C)nn2-c1ccc(C)cc1,98%
22,CCOc1ccc(NC(=O)NCCN2CCN(c3ccccc3F)CC2)cc1,87%
23,CCN1CC=C2C(C#N)=C(N)C(C#N)(C#N)C(C)C2C1 (stereo not given),80%
24,O=C(Cn1cc(S(=O)(=O)Cc2ccccc2Cl)c2ccccc21)Nc1cccc(C(F)(F)F)c1,75%
25,N#C/C(=C/c1ccc(O)cc1)c1nc(-c2ccc(-c3ccccc3)cc2)cs1,9% (active)

row,SMILES,survival
1,CCOc1ccccc1NC(=O)C1=C(C)Nc2ncnn2C1c1sccc1C (stereo not given),92%
2,COc1ccc(CCNC(=O)c2nc(SCc3ccccc3F)ncc2Cl)cc1OC,64%
3,CCCNC(=O)N1CCN(S(=O)(=O)c2ccc3c(ccn3C)c2)CC1,83%
4,COc1c(Cl)cc(C(=O)Nc2cc(-c3nc4ccccc4[nH]3)ccc2C)cc1Cl,49%
5,CCOc1ccc2[nH]c(=O)c(CN(CC3CCCO3)C(=O)N(CC)CC)cc2c1 (stereo not given),98%
6,Cc1cc(C)nc(N(C#N)Cc2ccccc2)n1,100%
7,COC(=O)c1cc(S(=O)(=O)NCC2CCN(Cc3ccc(F)cc3)CC2)cn1C,109%
8,Cc1ccc(NC(=O)Nc2csc3c2CCCC3)c(C)c1,63%
9,Cc1cccc(CCNC(=O)c2nc(-c3ccc(Cl)cc3)n3c2CCCCC3)c1,89%
10,O=c1c2sc3ccccc3c2n(Cc2cccc(F)c2)c(=O)n1Cc1ccccc1,78%
11,CCSc1nc(-c2ccccc2)nc2c1Cc1c(CO)cnc(C)c1O2,93%
12,COc1cccc(CNC(=O)c2cc3c(s2)-c2c(C)cccc2OC3)c1,68%
13,COc1ccc(C(=O)COC(=O)c2cc(-c3cccs3)nc3ccccc23)cc1,58%
14,CC(=O)c1cccc(NC(=O)c2cnn(-c3cccc(C)c3)c2-n2cccc2)c1,99%
15,CCOc1ccc(CNC(=O)CCn2c(=O)c3cccn3c3ccc(F)cc32)cc1,45% (active)
16,Oc1c(C(c2cccc(Cl)c2)N2CCOCC2)sc2nc(-c3ccco3)nn12 (stereo not given),84%
17,COc1ccc(CCNC(=O)c2cc3c(=O)n4ccccc4nc3n2C)cc1,61%
18,CCOC(=O)c1ccc(N2C(=O)c3n[nH]c(-c4ccco4)c3C2c2ccc(C(=O)OC)cc2)cc1 (stereo not given),89%
19,COc1ccc(N2CCN(C(=O)Cc3coc4ccc(C)cc34)CC2)cc1,105%
20,Cc1cc(C)cc(OCC(=O)Nc2ccc(-c3nc4ccccc4s3)cc2)c1,68%
21,Cc1nn2c(C)c(C(=O)N3CCN(c4ccccc4F)CC3)cnc2c1-c1ccc(F)cc1,88%
22,CCNC(=O)C1CCN(S(=O)(=O)c2ccc3c(c2)CCCN3C(C)=O)CC1,99%
23,CCc1ccc(C(=O)c2cn(CC(=O)Nc3ccc(Cl)cc3)c3cc4c(cc3c2=O)OCO4)cc1,146%
24,CCCN(C(=O)CCc1nc(-c2ccccc2F)no1)c1ccc(CC)cc1,-7% (active)
25,Cc1cc(NC(=O)CC(C)C)no1,69%

row,SMILES,survival
1,CC(=O)c1ccc(NC(=O)CCc2c(C)nn(-c3ccc4nncn4n3)c2C)cc1,91%
2,CC1=C(C(=O)Nc2ccc(C)cc2C)C(c2ccc(O)cc2)n2nc(SCC(=O)c3ccc(C)cc3)nc2N1 (stereo not given),125%
3,Cc1cccc(NC(=O)CSc2nnc3[nH]c(=O)cc(C)n23)c1C,75%
4,O=C(Cn1c(=O)ccc2cc(S(=O)(=O)N3CCCC3)ccc21)Nc1ccccc1,57%
5,CCOc1ccc(C(=O)C(CC(CN2CCOCC2)C(=O)c2ccc(OCC)cc2)CN2CCOCC2)cc1 (stereo not given),104%
6,Cc1ccc(SCC(=O)Nc2ccc3oc(-c4cccc(Cl)c4)nc3c2)cc1,72%
7,Cc1ccc(C(=O)Nc2ccccc2C(=O)OCc2cc(=O)n3nc(C(C)C)sc3n2)cc1,78%
8,COc1cc(CNCCSc2nnnn2C)cc(Cl)c1OCc1ccccc1,44% (active)
9,COc1cccc(C(=O)Nc2cccc(C(=O)OCc3cc(=O)n4nc(C(C)C)sc4n3)c2)c1,101%
10,COc1ccccc1N1CCN(C(=O)CSc2nc3ccccc3nc2Cc2ccccc2)CC1,101%
11,CCOC(=O)c1c(NC(=O)c2ccccc2OCC)sc2c1CCC(CC)C2 (stereo not given),-2% (active)
12,COc1ccc(Cn2cc(S(=O)(=O)c3ccc(Cl)cc3)c(=O)c3cc4c(cc32)OCO4)cc1,58%
13,C(#Cc1ccccc1)CN1CCCCC1,107%
14,COc1cc2c(C(=O)N3CCN(c4ccc(F)cc4)CC3)cn(CC(C)C)c(=O)c2cc1OC,56%
15,CCOc1ccc(NC(=O)c2cc(=O)c3cc(CC)ccc3o2)cc1,57%
16,Cc1ccc(-n2nc(-c3ccccc3)c3cnc4cc5c(cc4c32)OCO5)cc1C,127%
17,CCN(CC)CCOC(=O)c1ccc(NC(=O)c2cc3cc(OC)ccc3oc2=O)cc1,73%
18,COc1ccc(Cn2nnc3c(=O)[nH]c(C4CCN(C(=O)c5ccc(C)cc5)CC4)nc32)cc1OC,24% (active)
19,CC1CCN(S(=O)(=O)c2ccc(N3CCCCS3(=O)=O)cc2)CC1,71%
20,CN1CCN(C(=O)c2ccc3c(c2)N(Cc2c(F)cccc2Cl)C(=O)c2ccccc2S3)CC1,85%
21,Cc1ccc(Cn2c(=N)n(CC(=O)c3ccccc3)c3ccccc32)cc1,65%
22,COc1ccc(S(=O)(=O)N(CC(=O)Nc2cccnc2)c2ccc(Cl)cc2)cc1,30% (active)
23,COC(=O)c1sc2nc3ccccc3cc2c1N,93%
24,CCOC(=O)c1cnc2ccc(OCC)cc2c1N1CCN(c2cccc(Cl)c2)CC1,3% (active)
25,CCOC(=O)C1CCN(c2nc3c(S(=O)(=O)c4ccccc4)nnn3c3ccc(Cl)cc23)CC1,112%

row,SMILES,survival
1,CN(C)CCCN(C(=O)c1ccc(Br)s1)c1nc2ccc(F)cc2s1,-5% (active)
2,Cc1ccc(C)c(CN2CCC(CNC(=O)Cn3ncc4c([nH]c5ccccc54)c3=O)CC2)c1,70%
3,COC(=O)c1ccn(-c2nc(-c3ccc(Cl)cc3)cc(C(F)(F)F)n2)n1,13% (active)
4,Cc1ccc(CNC(=O)c2sc3ncnc(N(C)C4CCCCC4)c3c2C)cc1,91%
5,Cc1cccc(-c2nc(CCNC(=O)Cc3ccccc3)cs2)c1,17% (active)
6,COc1cc(OC)c(C(=O)NCc2nc(-c3ccccc3)no2)cc1OC,41% (active)
7,CCc1ccccc1NC(=O)Nc1ccc2c(c1)N(CC)C(=O)c1ccccc1S2,41% (active)
8,COc1ccc(S(=O)(=O)N(C(=O)c2ccncc2)c2ccc3oc(C)c(C(C)=O)c3c2)cc1,152%
9,O=C(Nc1cccc(-n2cnnn2)c1)c1ccccc1,95%
10,CCOC(=O)c1cc(OC(=O)c2cccc(C)c2)n(-c2ccccc2)n1,59%
11,CCc1cccc(C)c1NC(=O)Cn1nc(C)c2nn(-c3ccc(Cl)cc3)c(C)c2c1=O,124%
12,Cn1cc(S(=O)(=O)N2CCCC2)cc1C(=O)Nc1ccc(F)cc1F,77%
13,Cc1ccc(C(C)C)c(OCCCn2c(=O)oc3ccc(C)cc32)c1,-5% (active)
14,CCc1ccccc1NC(=O)CCc1c(C)nc2cc(-c3ccccc3)nn2c1C,59%
15,Cc1ccccc1Cn1c(SCc2ccc(C(=O)NCCc3ccccc3)cc2)nc2ccncc21,82%
16,CCOCCCn1c(SCC(=O)Nc2cc(C)ccc2C)nc2c(oc3ccccc32)c1=O,90%
17,Cc1ccc(-c2nc3nc(C)cc(Nc4ccccc4O)n3n2)cc1,75%
18,COc1ccc(NC(=O)C(Cc2ccccc2)NS(=O)(=O)c2ccc3c(c2)CCN3C(C)=O)cc1 (stereo not given),72%
19,COc1ccccc1C(=O)Nc1cccc(C(=O)OCc2cc(=O)n3ccsc3n2)c1,-4% (active)
20,CC(C)c1ccc(Cn2c(COc3ccccc3)nc3ccccc32)cc1,-1% (active)
21,Cc1cc(C)cc(NC(=O)C(=O)NCC(c2cccnc2)N2CCOCC2)c1 (stereo not given),107%
22,CCCc1nn2c(=O)cc(COC(=O)c3ccc(NC(=O)c4cccs4)cc3)nc2s1,69%
23,CCOC(=O)c1c(NC(=O)/C=C/c2ccc(OCC)cc2)sc2c1CCCC2,36% (active)
24,Cc1cc(C)nc(SC2=CS(=O)(=O)c3ccccc32)n1,88%
25,O=C(NCCc1ccccc1)c1ccc2c(c1)N(Cc1ccc(F)cc1Cl)C(=O)CS2,55% (active)
